Source: a collection of fitness landscapes (doi:10.1016/j.celrep.2020.107928)
In all, about 81,000 sequences were measured (“one-hybrid fitness for binding NBS DNA”: median about -0.1, highest 2% from about 0.36 on). For the sample, the highest values were picked, then their nearest neighbours and some sequences at random.

B1: Caulobacter ParB omega fusion; a variant is named by its letters at X, in order, B8GW30 (parent)
chain: MESVVVGEPGMSEGRRGLGRGLSALLGEVDAAPAQAPGEQLGGSREAPIEILQRNPDQPRRTFREEDLEDLSNSIREKGVLQPILVRPSPDTAGEYQIVAGERAWRAAQRAGLKTVPIMVRELDDLAVLEIGIIENVQRADLNVLEEALSYKVLMEKFERTQENIAQTIGKSXSHVANXMRLLXLPDEVQSYLVSGELTAXHARAIAAAADPVALAKQIIEGGLSVRETEALARKAPNLSAGKSKGGRPPRVKDTDTQALESDLSSVLGLDVSIDHRGSTGTLTITYATLEQLDDLCNRLTRGI

Variants of: B1
Assay: one-hybrid fitness for binding NBS DNA (the Noc-binding site; scaled: cognate 1, non-cognate 0); higher = stronger binding
Settings: with NBS DNA site
In short: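 Bacterial one-hybrid selection in E. coli USO rpoZ- hisB- pyrF- with a HIS3 reporter carrying the site 19 bp from the promoter, screening Caulobacter ParB libraries with four specificity codons randomised (NNS). Cells grew 48 hours at 37°C on M9-minus-histidine plus 0.1 mM IPTG and 5 mM 3-AT. Plasmids before and after selection were Illumina-sequenced, three replicate libraries pooled, and variants under 10 reads dropped. Fitness is the log change in variant-to-wild-type read ratio, rescaled to cognate 1, non-cognate 0.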

Row | Variant | one-hybrid fitness for binding NBS DNA
1 | AGGD | ≤ 0.2
2 | QTAM | 0.233
3 | QTAD | ≤ 0.2
4 | QTAN | 0.217
5 | QTAS | 0.51
6 | QTFS | 0.391
7 | QTFN | ≤ 0.2
8 | QTFK | ≤ 0.2
9 | QTAP | ≤ 0.2
10 | QTAH | 0.401
11 | YQLR | ≤ 0.2
12 | LRHP | ≤ 0.2
13 | REPM | ≤ 0.2
14 | TKNF | ≤ 0.2
15 | SEEG | ≤ 0.2
16 | RKKT | 0.691
17 | RPVT | ≤ 0.2
18 | RKKQ | 0.242
19 | RKVT | 0.512
20 | RKVP | ≤ 0.2
21 | RKKG | 0.227
22 | ILKV | ≤ 0.2
23 | VPFY | ≤ 0.2
24 | KRAR | 0.541
25 | DRFR | ≤ 0.2

Row | Variant | one-hybrid fitness for binding NBS DNA
26 | KPAR | ≤ 0.2
27 | NRFR | ≤ 0.2
28 | KRFR | 0.469
29 | KCAR | ≤ 0.2
30 | STSG | ≤ 0.2
31 | QAQV | ≤ 0.2
32 | QPKV | ≤ 0.2
33 | QAKV | 0.393
34 | QRKV | 0.588
35 | QCKV | 0.479
36 | QKVV | ≤ 0.2
37 | QLKV | 0.342
38 | QRVV | 0.272
39 | QKCV | ≤ 0.2
40 | QRPV | ≤ 0.2
41 | QAVV | ≤ 0.2
42 | QKKV | 0.406
43 | NHES | ≤ 0.2
44 | WMIP | ≤ 0.2
45 | VPEL | ≤ 0.2
46 | KIDS | ≤ 0.2
47 | YGSP | ≤ 0.2
48 | QTKV | 0.599
49 | QHKV | 0.44
50 | QMKV | 0.424

Row | Variant | one-hybrid fitness for binding NBS DNA
51 | QTIV | ≤ 0.2
52 | QMNV | ≤ 0.2
53 | QIKV | 0.267
54 | QHVV | ≤ 0.2
55 | QSVV | ≤ 0.2
56 | QMVV | ≤ 0.2
57 | QTVV | ≤ 0.2
58 | QSKV | 0.398
59 | QHDV | ≤ 0.2
60 | TFNG | ≤ 0.2
61 | WQMG | ≤ 0.2
62 | FYPI | ≤ 0.2
63 | VPIG | ≤ 0.2
64 | DNCR | ≤ 0.2
65 | MCLS | ≤ 0.2
66 | LFAP | ≤ 0.2
67 | LAIW | ≤ 0.2
68 | QRFA | 0.494
69 | QRAA | 0.617
70 | QHAA | ≤ 0.2
71 | QMAA | 0.339
72 | QSFA | ≤ 0.2
73 | QPFA | ≤ 0.2
74 | QVCG | ≤ 0.2
75 | AEFL | ≤ 0.2

Row | Variant | one-hybrid fitness for binding NBS DNA
76 | MPNG | ≤ 0.2
77 | DRST | ≤ 0.2
78 | KRET | 0.501
79 | KCHT | ≤ 0.2
80 | KRGT | 0.537
81 | KRGH | ≤ 0.2
82 | KPET | ≤ 0.2
83 | KCST | ≤ 0.2
84 | KRHT | 0.651
85 | KCGT | ≤ 0.2
86 | KAET | ≤ 0.2
87 | KRST | 0.573
88 | KRHP | ≤ 0.2
89 | LDCV | ≤ 0.2
90 | DSPG | ≤ 0.2
91 | EQLY | ≤ 0.2
92 | TMSQ | ≤ 0.2
93 | VICL | ≤ 0.2
94 | MMNR | ≤ 0.2
95 | KRCT | 0.558
96 | NRRT | ≤ 0.2
97 | KRRT | 0.674
98 | DRYT | ≤ 0.2
99 | KCRT | 0.315
100 | KCYT | ≤ 0.2

Row | Variant | one-hybrid fitness for binding NBS DNA
101 | KRPT | 0.305
102 | KCIT | ≤ 0.2
103 | KRYT | 0.613
104 | NRCT | ≤ 0.2
105 | KRIT | 0.481
106 | KRCD | ≤ 0.2
107 | FRGT | ≤ 0.2
108 | HAIS | ≤ 0.2
109 | WVIG | ≤ 0.2
110 | TARF | ≤ 0.2
111 | LMCG | ≤ 0.2
112 | PVMR | ≤ 0.2
113 | SKSN | ≤ 0.2
114 | CRIR | ≤ 0.2
115 | HDNF | ≤ 0.2
116 | TALC | ≤ 0.2
117 | MHTW | ≤ 0.2
118 | KPWT | ≤ 0.2
119 | KRQP | ≤ 0.2
120 | KCQT | ≤ 0.2
121 | KRLT | 0.469
122 | KRWT | 0.669
123 | KRQT | 0.513
124 | NRWT | ≤ 0.2
125 | KPLT | ≤ 0.2

Row | Variant | one-hybrid fitness for binding NBS DNA
126 | KCLT | ≤ 0.2
127 | ELNV | ≤ 0.2
128 | NLKK | ≤ 0.2
129 | FRPG | ≤ 0.2
130 | HKCG | ≤ 0.2
131 | PFLC | ≤ 0.2
132 | RHWR | 0.256
133 | RHQR | 0.448
134 | RHLR | 0.329
135 | RHYR | 0.387
136 | RHIR | ≤ 0.2
137 | RHRR | 0.656
138 | RHHP | ≤ 0.2
139 | RHHH | ≤ 0.2
140 | RHPR | ≤ 0.2
141 | RHHR | 0.447
142 | EMNR | ≤ 0.2
143 | WDGG | ≤ 0.2
144 | QAEP | ≤ 0.2
145 | ADMS | ≤ 0.2
146 | PVLV | ≤ 0.2
147 | NCEV | ≤ 0.2
148 | SRIS | ≤ 0.2
149 | DRYY | ≤ 0.2
150 | RHSD | ≤ 0.2

Row | Variant | one-hybrid fitness for binding NBS DNA
151 | RHSH | ≤ 0.2
152 | RHGH | ≤ 0.2
153 | RHSR | 0.448
154 | RHGR | 0.403
155 | RHGP | ≤ 0.2
156 | MNYT | ≤ 0.2
157 | VDVI | ≤ 0.2
158 | YLRS | ≤ 0.2
159 | PAHQ | ≤ 0.2
160 | SSQC | ≤ 0.2
161 | FTTS | ≤ 0.2
162 | SMHC | ≤ 0.2
163 | QTCN | ≤ 0.2
164 | QTIS | 0.398
165 | QCLS | 0.382
166 | QTPS | 0.314
167 | QTIP | ≤ 0.2
168 | QSLS | 0.263
169 | QTIH | 0.221
170 | QPLS | ≤ 0.2
171 | QTCS | 0.495
172 | QTYS | 0.507
173 | QTCP | ≤ 0.2
174 | CPTM | ≤ 0.2
175 | DVLM | ≤ 0.2

Row | Variant | one-hybrid fitness for binding NBS DNA
176 | WVEG | ≤ 0.2
177 | TFRM | ≤ 0.2
178 | MYPF | ≤ 0.2
179 | EAVR | ≤ 0.2
180 | PVAE | ≤ 0.2
181 | QTQS | 0.504
182 | QMCP | ≤ 0.2
183 | QTWS | 0.444
184 | QMCD | ≤ 0.2
185 | QTES | 0.317
186 | QTQN | ≤ 0.2
187 | QTQP | ≤ 0.2
188 | QTWN | ≤ 0.2
189 | QTWP | ≤ 0.2
190 | QMCS | 0.38
191 | NTRS | ≤ 0.2
192 | QTRS | 0.811
193 | MSSN | ≤ 0.2
194 | FFKL | ≤ 0.2
195 | LPTN | ≤ 0.2
